In the library only some 4.6% were active in any assay of this set; here they are far more common.
Lassa entry inh – Lassa virus entry inhibition; Potency, µM (titrated, usually from 37.9 µM), without a hit: at the top dose activity change, negative = inhibition, hits mostly inhibitors; actives 1.2% (n = 300,000); Lassa virus pseudotype entry inhibition, cell reporter; calls by dose curve; tested in HEK293 cells; note: nearly all actives have a fitted effect of over 50% in size
Vaccinia mCherry – inhibitors of vaccinia virus infection (mCherry reporter signal) | Vaccinia virus mCherry reporter infection, fluorescence | Potency, µM (highest dose often 36.5 µM), without a hit: top-dose activity change, negative = inhibition, most hits filed as inhibitors | actives 0.63% (n = 310,000); calls by dose curve; tested in A549 cells; note: nearly all actives have a fitted effect of over 35% in size
HCV inhibitor – HCV inhibition; Huh7.5.1 HCVcc-Cre infection, luciferase reporter, 44 h; Potency, µM (titrated, usually from 41.8 µM), inactives show at the top dose activity change, negative = inhibition, hits mostly inhibitors; actives 3.4% (n = 340,000); AID 651820; active = well fitted inhibition curve with a large enough effect; inconclusive = small, poorly fitted or top-dose-only effect, or another doubt; inactive = no such curve, though single readings can be large or run the other way
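HCVcc-Cre virus at an moi near 0.5 was added right after compound to cells cultured 4 h from seeding (1,000 cells/well). Luciferase activity was determined 44 h later, 15 min after substrate addition at RT.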
Marburg entry inh – blocks Marburg virus binding to or entry into cells; Marburg virus pseudotyped entry inhibition, cell reporter; Potency, µM (series often up to 37.8 µM), for inactives: at the highest dose activity change, negative = inhibition, usual class: inhibitors; actives 1.8% (n = 300,000); AID 540276; calls by dose curve; tested in HEK293 cells
VACV Venus inh – inhibitors of vaccinia virus (Venus reporter) | Potency, µM (series often up to 36.5 µM), inactives show top-dose activity change, negative = inhibition, usual class: inhibitors | Vaccinia virus Venus reporter expression, fluorescence | AID 720580 | actives 0.46% (n = 330,000); calls by dose curve; tested in A549 cells; note: nearly all actives have a fitted effect of over 30% in size
The depositor's hits bear a star; i = inactive; ? = inconclusive; · = no result given; ! = not active in a repeat; [ ] = dose if it differs, or a comment. % is set by controls: 0 for no effect and ±100 for the full control effect; potency is the fitted concentration of half-maximal effect.

SMILES	Lassa entry inh	Vaccinia mCherry	HCV inhibitor	Marburg entry inh	VACV Venus inh
CN1CCCC1CCOC(C)(c1ccccc1)c1ccc(Cl)cc1 (stereo unspecified)	20.6µM*	-14.5%	-16.0%	9.2µM*	-27.5%
O=C1C=C(Nc2ccccc2O)c2ccccc2C1=O	?	5.01µM*	?	?	?
CCN(CC)CCCn1c(C)cc2c(c1=O)[C@@H](c1cccc(Cl)c1)C(C#N)=C(N)O2	·	·	·	11.2µM*	·
C[C@H]1CC[C@]2(NC1)O[C@H]1C[C@H]3[C@@H]4CC[C@H]5C[C@@H](O)CC[C@]5(C)[C@H]4CC[C@]3(C)[C@H]1[C@@H]2C	·	-17.1%	·	·	-8.5%
CC1CCc2c(C(=O)OCC(=O)Nc3cccc(S(=O)(=O)N4CCCCCC4)c3)csc2C1 (stereo unspecified)	15.3%	-10.6%	7.08µM*	?	-9.0%
COc1ccc(Cn2c(/C=C/c3ccccc3)nc3ccccc32)cc1	20.9%	·	-17.4%	?	·
Cc1cccc(N2CCN(C(=O)c3ccc4nc(-c5ccco5)c(-c5ccco5)nc4c3)CC2C)c1 (stereo unspecified)	?	·	10µM*	?	·
Cc1ccccc1-n1c(SCC(=O)Nc2ccc3c(c2)OCO3)nnc1-c1ccccn1	-13.7%	·	22.4µM*	?	·
COCCNC(=O)CN1CCC(NC(=O)Nc2ccc(C(F)(F)F)cc2)CC1	17.1%	·	11.2µM*!	19.3%	·
CCN(CC)c1ccc(/C=C2\C=Cc3ccccc32)cc1	·	-4.4%	·	·	-4.4%
CCC(=O)N1c2ccccc2CC1C(=O)NCc1cccc(OC)c1OC (stereo unspecified)	-6.3%[46.1 µM]	-7.8%	·	·	7.4%
COc1ccc(-n2c(/C=C/c3ccccc3F)nc3cc(OC)c(OC)cc3c2=O)cc1Cl	19.7%[46.1 µM]	-25.3%	·	·	-22.7%
CC(=O)Oc1ccc(CC(C(=O)O)N2C(=O)c3ccccc3C2=O)cc1 (stereo unspecified)	11.3%[46.1 µM]	-3.8%	17.0%	9.9%[46.1 µM]	-4.2%
CC(=O)OC1C(=O)[C@@]2(C)C(O)CC3OC[C@]3(OC(C)=O)C2C(OC(=O)c2ccccc2)[C@]2(O)CC(OC(=O)C(O)C(NC(=O)c3ccccc3)c3ccccc3)C(C)=C1C2(C)C (stereo partly specified)	·	-27.7%	·	·	?
Cc1ccccc1NC(=O)Cc1nc(COC(=O)c2cc([N+](=O)[O-])ccc2NCCO)cs1	2.9%	i	8.91µM*	?	-14.9%
CC[N+](CC)(CC)CC(=O)Nc1ccc(SC(F)F)cc1	-0.3%	i	6.9%	9.3%	-12.1%
COC(=O)c1ccccc1-c1cc(C)cc2c1OC(CNC(=O)c1cc(C)n(C)n1)C2 (stereo unspecified)	·	i	·	·	-10.2%
Clc1ccccc1OCCSc1nnc(-c2cccs2)o1	0.0%[46.1 µM]	-5.9%	·	?	-4.3%
N/C(=N\OC(=O)c1ccc(Cl)cc1Cl)c1ccccc1	8.2µM*	·	?	?	·
COc1ccc(OC)c2sc(NC(=O)C3CC3)nc12	·	-29.1%	?	·	0.6%
Cc1ccc(C(=O)Nc2c(C)nc3ccccn3c2=O)cc1	?	-16.4%	·	·	-9.1%
Cc1ccc(-c2nn(C)c(=O)c3ccccc23)cc1CNC(=O)c1ccccc1	11.2µM*	-8.9%	-7.4%	?	-14.3%
COc1cc2c(NC3CCN(C)CC3)nc(N3CCCN(C)CC3)nc2cc1OCCCCCN(C)C	·	?	·	·	12.6µM*
CCCN(C(=O)C1CCN(S(=O)(=O)c2c(C)noc2/C=C/c2ccc(C)cc2)CC1)c1ccccc1F	?	-6.6%[7.34 µM]	·	·	-7.7%[7.34 µM]
